# From PubChem
# Compounds with a hit are over-represented: about 3.8% of the library has one in this group of screens.
# TGFb SMAD3 inh = TGF-b pathway inhibition. 1.2% of 410,000 active. AID 588855. Potency, µM (series often up to 46.1 µM), for inactives: at the top dose activity, negative = inhibition, hits mostly inhibitors. HepG2 CAGA-GFP TGF-b/SMAD3 reporter, GFP fluorescence, 18 h; TGF-beta stimulated, 500 pg/mL final; also: % is scaled to controls: 0 for no effect and ±100 for the full control effect; nearly all actives have a fitted effect of over 65% in size
#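 HEPG2 CAGA-GFP, 1000 cells/well; 2 h settle, 37 C; cpd via pin tool; TGF-b 500 pg/mL final; 18 h, 37 C; GFP imaging ex488/em500-530; %Activity normalised to -TGF-b and +DMSO controls; CRC fit, curve class.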
# ATXN viability = cell viability loss in ATXN counter-screen; S2 cells (HEK-293 line with an ATXN2-luciferase reporter) viability, CellTiter-Fluor protease fluorescence, 24 h; Potency, µM (titrated, usually from 56.7 µM), actives largely listed as cytotoxic; 0.49% of 400,000 active; AID 651635; also: nearly all actives have a fitted effect of over 40% in size
# HepG2 viability = counter-screen for TGF-b inhibitors: cytotoxicity in HepG2 cells; HepG2 CAGA-GFP viability, ATP luminescence, 18 h; Potency, µM (titrated, usually from 46.1 µM), for the others: at the top dose activity change, negative = cytotoxicity, most hits filed as cytotoxic; 0.76% of 410,000 active; AID 588856
#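 CellTiter-Glo luminescence gave cytotoxicity after 18 hours at 37 degrees C. The cells were HepG2 CAGA-GFP in 1% FBS DMEM, stimulated with 500 pg/mL TGF-beta after compound addition. %Activity was normalised to no-cell wells (complete cell-killing) and DMSO (no toxicity), and curves were fitted and classified.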
# ATXN2 expr inh = inhibitors of ATXN2 expression. AID 1745845. HEK-293 ATXN2-luciferase reporter, luminescence, 24 h. 0.72% of 360,000 active. Potency, µM (doses to about 57 µM), for inactives: at the highest dose activity change, negative = inhibition, actives largely listed as inhibitors; also: % is scaled to controls: 0 for no effect and ±100 for the full control effect; nearly all actives have a fitted effect of over 55% in size
#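 ATXN2-luciferase reporter cells (luciferase flanked by upstream and downstream ATXN2 gene portions) were treated 24 h at 37 °C with compounds at up to 57 uM. SteadyGlo luminescence gave expression; GF-AFC fluorescence gave viability.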
# Nrf2 inh = blocks Nrf2 signaling. 2.1% of 360,000 active. A549 ARE-Fluc reporter, luciferase luminescence, 18-24 h. Potency, µM (series often up to 46 µM), inactives show top-dose activity change, negative = inhibition, hits mostly inhibitors; also: % is scaled to controls: 0 for no effect and ±100 for the full control effect; nearly all actives have a fitted effect of over 60% in size
#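 Quantitative HTS in A549 cells stably bearing an antioxidant response element-firefly luciferase construct. Inhibition of Nrf2-driven transcription was scored by luminescence after 18-24 h of compound exposure at 37 °C.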
# A549 viability = counter-screen for Nrf2 inhibitors: cytotoxicity in A549 cells; A549 ARE-Fluc cells, CellTiter-Fluor viability, 18-24 h; AID 504648; Potency, µM (highest dose often 46 µM), inactives show at the top dose activity change, negative = cytotoxicity, hits mostly inhibitors; 0.16% of 390,000 active; also: % is scaled to controls: 0 for no effect and ±100 for the full control effect
#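 A549 ARE-Fluc cells in 5% FBS OPTI-MEM, 5000 cells/well, rested 2 h then exposed to compounds in concentration-response for 18-24 h at 37 °C. Viability by CellTiter-Fluor fluorescence (Ex 405/Em 525) after 30 min; luciferase luminescence (BugLite, 15 min, RT) read afterwards.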
# Active calls of the source: *; i = inactive; ? = inconclusive; . = no result shown; [ ] = dose if it differs, or a comment. Calls follow the shape of the dose curve; as a rule, active = well fitted curve in the direction sought with a large enough effect; inconclusive = small, poorly fitted or top-dose-only effect, or another doubt; inactive = no such curve, though single readings can be large; an effect the other way counts as inactive or inconclusive. Potency is read from the fitted curve at half-maximal effect.
SMILES,TGFb SMAD3 inh,ATXN viability,HepG2 viability,ATXN2 expr inh,Nrf2 inh,A549 viability
O=C1c2ccccc2-c2onc3c(N4CCN(CCO)CC4)cc(N4CCN(C(=O)c5ccco5)CC4)c1c23,13µM*,.,18µM*,?,?,21µM*
O=C1C(Cl)=C(Nc2ccc(O)cc2)C(=O)c2ccccc21,?,16µM*,5.6µM*,16µM*,?,?
COc1ccc(-c2cn3cc(C)ccc3n2)cc1OC,-19%,?,-40%,-11%,?,2%
CC(=O)N/C(=C\c1ccccc1)C(=O)OCc1cccc(S(=O)(=O)N(C)C)c1,0%,i,-1%,-18%,23µM*,-4%
Cc1ccc(S(=O)(=O)N2CCOCC2)cc1NC(=O)COc1cccc(Oc2ccccc2)c1,-2%,?,17%,-11%,?,-1%
CCC(=O)NC(c1cc(Cl)c2cccnc2c1O)C1CC1 (stereo not drawn),2µM*,?,-23%,?,9%,-6%
Cc1ccc(NC(=O)c2ccc3c(=O)n4nc(Nc5ccccc5C)sc4nc3c2)cc1C,?,i,2.8µM*,-31%,?,?
Cc1nc2ccc(NS(=O)(=O)c3c(C)c(C)cc(C)c3C)cc2s1,-13%,i,-7%,-28%,15µM*,-11%
COC(=O)c1ccc2c(C(=Nc3ccc(N(C)C(=O)CN4CCN(C)CC4)cc3)c3ccccc3)c(O)[nH]c2c1,.,.,.,24µM*,.,.
O=C(O)c1ccc(Cl)c(S(=O)(=O)N2CCCCCC2)c1,-9%,i,-2%,0%,26µM*,?
Cc1ccc2nc3cc([N+](=O)[O-])cc([N+](=O)[O-])c3cc2c1,7%,7.9µM*,-18%,7.5µM*,1%,-4%
COc1ccc(CNC(=O)CCn2ccc3cc(S(=O)(=O)N4CCCC4)ccc32)cc1,3%,i,-1%,-1%,-21%,-14%
CCOC(=O)Nc1ccc2c(c1)C(=NNC(N)=S)c1ccccc1-2,?,.,8.9µM*,?,?,-25%
COc1ccccc1-c1cc(C(F)(F)F)nc(S(=O)(=O)CCCC(=O)Nc2ccccc2F)n1,3.5µM*,.,11µM*,.,-6%[9.27 µM],0%
C#CCN(C(=O)C1CCC(=O)N(CCc2cccc(F)c2)C1)C1CCCCC1 (stereo not drawn),-1%,i,-8%,.,.,.
COc1nc2c(C)cccc2cc1-c1noc(-c2ccco2)n1,10%,i,11%,5%,?,9%
O=C(C1CCN(S(=O)(=O)c2c(Cl)cccc2Cl)CC1)N1CCCCCCC1,-14%,.,-19%,4%,1%,0%
O=C(c1ccccc1)N1CCN2C(=O)c3ccccc3C12c1ccc(Cl)cc1 (stereo not drawn),40%,i,-7%,-13%,13µM*,-5%
O=C(Nc1cnn(Cc2ccc(Cl)cc2Cl)c1)c1cc(-c2cccs2)on1,?,?,-32%,?,.,-7%
COc1ccc(NC(=O)CSc2ccc3c(c2)OCCO3)cc1,0%,i,-12%,2%,-12%,-1%
Fc1ccccc1Nc1nc2ccccc2o1,-5%,i,7.1µM*,17%,?,-2%
COc1ccc(Nc2oc(COc3ccc(OC)cc3)nc2C#N)cc1,-11%,i,-16%,14µM*,?,-12%
COc1ccccc1CNc1ncnc2c1nnn2Cc1ccccc1,-15%,i,-3%,-3%,7%,-7%
C/C(=C\C(=O)O)C12CC3CC(CC(C3)C1)C2,-9%,i,4%,15%,24%,7%
